Assay outcomes (PubChem BioAssay)
Hits are enriched below; roughly 9.2% of the tested compounds scored in any of these assays.
Rab9 prom act – Rab9 promoter activation; Huh7 Rab9 promoter-luciferase reporter, luminescence, 24 h; Potency, µM (doses to about 9.22 µM), for inactives: at the highest dose activation, negative = inhibition, hits mostly activators; 320,000 tested, 2.8% active; AID 485297; note: % of control where 0% means no effect; nearly all actives have a fitted effect of over 60% in size
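Luciferase signal after 10 min detection reagent at ambient indicates Rab9 promoter upregulation; stably transfected Huh7 cells were treated 24 h with compound in DMSO at 37 °C, 5% CO2.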
FLuc counter – inhibits or activates purified firefly luciferase, miR-21 counter-screen; P08659; AID 588342; purified FLuc, Km substrates, luminescence inhibition; 360,000 tested, 6.9% active; Potency, µM (series often up to 57.5 µM), inactives show at the top dose activity change, negative = inhibition, most hits filed as inhibitors;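 note: plate controls were vehicle for no effect and reference inhibitor for full effect; nearly all actives have a fitted effect of over 55% in size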
Target sequence (P08659 whole entry, looked up): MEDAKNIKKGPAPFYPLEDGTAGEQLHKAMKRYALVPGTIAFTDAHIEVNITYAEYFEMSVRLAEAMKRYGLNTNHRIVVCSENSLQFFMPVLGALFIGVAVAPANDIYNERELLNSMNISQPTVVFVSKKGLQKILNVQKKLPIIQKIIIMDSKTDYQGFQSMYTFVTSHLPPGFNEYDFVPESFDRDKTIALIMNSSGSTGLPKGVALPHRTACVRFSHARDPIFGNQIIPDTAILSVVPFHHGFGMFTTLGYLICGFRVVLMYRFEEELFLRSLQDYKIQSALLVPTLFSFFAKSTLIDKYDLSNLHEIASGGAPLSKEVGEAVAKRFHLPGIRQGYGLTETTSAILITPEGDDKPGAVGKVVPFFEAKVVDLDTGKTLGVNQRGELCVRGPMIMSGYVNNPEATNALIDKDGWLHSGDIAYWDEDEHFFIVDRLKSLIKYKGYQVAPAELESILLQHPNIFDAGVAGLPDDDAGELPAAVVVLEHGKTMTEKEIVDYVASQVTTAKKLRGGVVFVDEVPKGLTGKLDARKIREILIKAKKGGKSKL
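Purified P. pyralis luciferase, 10 nM final, with Km-level 10 uM D-luciferin and 10 uM ATP in 50 mM Tris acetate pH 7.5, 10 mM Mg acetate, 0.01% Tween-20, 0.05% BSA; 6-point qHTS titration about 60 µM downward; luminescence read.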
NPC1 promoter act – activates the NPC1 promoter; Huh7 NPC1 promoter luciferase reporter, 24 h; Potency, µM (series often up to 9.22 µM), for the others: at the highest dose activation, usual class: activators; 320,000 tested, 2.4% active; AID 485313; note: % of control where 0% means no effect; nearly all actives have a fitted effect of over 60% in size
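Luminescence from an NPC1 promoter-driven luciferase reporter in stably transfected Huh7 cells was measured after 24 h compound treatment at 37 °C, followed by 10 min ambient incubation with luciferase detection reagent.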
ELG1 genotox – induces genotoxicity in HEK293T cells with luciferase-tagged ELG1 | AID 504466 | Potency, µM (titrated, usually from 46 µM), for the others: at the top dose activity change, positive = activation, actives largely listed as activators | HEK293T ELG1-luciferase reporter, luminescence, 16 h | 330,000 tested, 1.3% active; note: % of control where 0% means no effect; nearly all actives have a fitted effect of over 60% in size
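HEK293T cells expressing luciferase-tagged ELG1 were treated with compound or DMSO for 16 hr at 37°C. Luciferase activity was then read after 30 min with ONE-Glo at room temperature; rising signal flags genetic stress.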
ELG1 DNA repair – ELG1-dependent DNA repair inhibition; HEK293T ELG1-luciferase reporter, luminescence, 16 h; DNA damage induced by 5-fluorouridine; Potency, µM (doses to about 46.1 µM), for inactives: at the top dose activity change, negative = inhibition, actives largely listed as inhibitors; 330,000 tested, 2.3% active; AID 504467; note: % is set by controls: 0 for no effect and ±100 for the full control effect; nearly all actives have a fitted effect of over 55% in size
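Reporter activity after DNA damage by 5-fluorouridine is monitored. Compound-treated cells incubate 16 hr at 37 °C, then ONE-Glo is added for 30 min before luminescence reading.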
SMN2 splice enh – enhancers of SMN2 splice variant expression | HEK293 SMN2-luciferase splicing reporter, luminescence, 30-36 h | Potency, µM (top dose mostly 46.1 µM), for the others: top-dose activity change, positive = activation, usual class: activators | 210,000 tested, 2.8% active | AID 1458; note: % of control where 0% means no effect; nearly all actives have a fitted effect of over 55% in size
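HEK293 cells carry an SMN2 […]–luciferase reporter in which exon 7 inclusion puts luciferase in frame. Cells were plated 10-12 h before compound addition, then incubated 30-36 h at 37C. ONE-Glo luminescence was read; sodium butyrate at 4.5 mM final served as control.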
* hit, by the source's call; ? = inconclusive; nt = no result shown; [ ] = another dose, or the depositor's remark. Calls come from the whole dose curve; as a rule, active = well fitted curve in the direction sought with a large enough effect; inconclusive = small, poorly fitted or top-dose-only effect, or another doubt; inactive = no such curve, though single readings can be large; an effect the other way counts as inactive or inconclusive. Potency is the fitted concentration of half-maximal effect.

SMILES | Rab9 prom act | FLuc counter | NPC1 promoter act | ELG1 genotox | ELG1 DNA repair | SMN2 splice enh
O=S(=O)(Nc1ccc(Cl)cc1)c1cccc(S(=O)(=O)c2ccc(Cl)c(Cl)c2)c1 | nt | ? | nt | nt | nt | -4.8%
Cc1cc(C)cc(NC2=C(N)C(=O)c3ccccc3C2=O)c1 | ? | 15.1µM* | ? | ? | ? | nt
CCOC(=O)c1c(NC(=O)CCN2CCOCC2)sc2c1CC(C)(C)OC2 | -8.0% | 6.1% | -4.2% | 1.2% | ? | ?
COc1ccc2cc3cc(C(=O)N4CCN(c5cccc(Cl)c5)CC4)sc3nc2c1 | nt | 5.3% | nt | nt | nt | 4.4%
CN(C)CCCNc1cc(-c2ccccc2)nc2cc(-c3cccc(F)c3)nn12 | 0.8% | 0.4% | 0.9% | 22.8% | ? | nt
Cc1ccc(C)c2[nH]c(=O)c(CN(Cc3ccco3)C(=O)Nc3ccccc3)cc12 | -4.5% | ? | 1.5% | -11.7% | 5.17µM* | -20.2%
Cc1cc(C)c2[nH]c(=O)c(CN(Cc3cccs3)C(=S)NCC3CCCO3)cc2c1 (stereo not given) | -2.4% | -2.0% | 1.3% | -4.2% | 25.9µM* | -10.5%
CC(C)CCNC(=O)CN(Cc1ccc(F)cc1)C(=O)CCC(=O)Nc1ccccn1 | 0.0% | -1.3% | -4.6% | -15.6% | -9.8% | nt
CN(C)/C=N/C(=S)Nc1ccc(Br)cc1F | 3.98µM* | 19µM* | ? | 23.9% | ? | 28.5%
CNc1ccc(Br)cc(C(=O)/C=C/c2ccc(Cl)cc2Cl)c1=O | -31.7% | ? | -9.9% | -9.5% | ? | nt
CC(C)c1ccc2c(c1)C1Cc3ccccc3C1N2 (stereo not given) | 8.5% | 15.1µM* | 16.4% | ? | ? | 20.6%
O=S(=O)(c1ccc(-c2csc(=Nc3ccc(OC(F)(F)Cl)cc3)n2CCCO)cc1)N1CCCC1 | nt | 4.0% | nt | nt | nt | -102.8%
COc1ccc(-c2cc(C(=O)OC(C)C(=O)Nc3c(C)n(C)n(-c4ccccc4)c3=O)c3ccccc3n2)cc1 (stereo not given) | -1.2% | 13.5µM* | 1.1% | 0.3% | 14.6µM* | 23.1%
Cc1nn(C)c(=O)n1-c1ccc(OCc2ccccc2)cc1 | ? | ? | ? | 16.3% | ? | 11.2µM*
COc1cc(/C=N\NC(=O)C(C)(C)O)ccc1OC/C=C/c1ccccc1 | 0.9% | ? | -1.3% | -6.0% | -3.1% | nt
COc1cccc(-c2cc(C(=O)Nc3cc(OC)c(OC)c(OC)c3)no2)c1 | -7.0% | ? | -17.1% | -22.9% | 23.1µM* | 8.8%
CN(C)c1ccc(C2Nc3cccc4cccc(c34)N2)cc1 | ? | 16.9µM* | ? | ? | ? | nt
O=C(Cc1ccccc1)N(Cc1cccnc1)c1nc2ccc(F)cc2s1 | nt | 1.3% | nt | nt | nt | nt
CCCN1CCN(CCNC(=O)Nc2cc(Cl)c(OC)cc2OC)CC1 | nt | -4.1% | nt | nt | nt | 15.4%
CCn1cc([N+](=O)[O-])c(C(=O)Nc2ccc3c(c2)OCCO3)n1 | ? | 19µM* | ? | ? | ? | ?
CC(C)(C)n1ncc2c(=O)n(CC(=O)NCc3ccccc3Cl)cnc21 | 0.398µM* | 3.01µM* | 0.398µM* | ? | ? | 11.2µM*
S=c1[nH]ncn1/N=C/c1ccc(N2CCOCC2)cc1 | 4.47µM* | 7.57µM* | 3.98µM* | 16.4µM* | ? | 12.6µM*
O=C(N/N=C/c1ccccn1)c1cc(Br)ccc1O | 7.1% | 15.1µM* | -1.2% | ? | 14.0% | nt
CCN(CC)CCCNc1ncnc2c1cnn2-c1ccc(C)c(C)c1 | nt | 15.1µM* | nt | nt | nt | nt
Cc1ccccc1C(=O)N1CCN(c2ccc(N3CCOCC3)nn2)CC1 | -1.4% | 4.2% | 0.1% | -1.6% | 16.3% | nt
SMILES | Rab9 prom act | FLuc counter | NPC1 promoter act | ELG1 genotox | ELG1 DNA repair | SMN2 splice enh
Cc1nc2ccccc2nc(C)c1=NOCc1cccc(F)c1 | -1.2% | -10.9% | -1.9% | -6.3% | ? | 20µM*
CC(=O)Nc1cc(C(=O)N(C)Cc2ccccc2)ccc1S(=O)(=O)c1ccc(C)cc1 | -0.5% | -1.0% | 8.5% | -0.1% | -0.5% | nt
COCCn1c(SCC(=O)c2c(-c3ccccc3)n(C)c3ccccc23)nnc1-c1ccncc1 | -9.8% | 1.3% | -0.8% | -0.3% | ? | 16.2%
O=C(c1cc(=O)[nH]c2ccccc12)N(Cc1nnc(-c2ccccc2Cl)o1)C1CC1 | -7.7% | -18.3% | -0.6% | -8.2% | ? | nt
CSCc1ccc(C(=O)N2CCCC(Nc3ccc4c(c3)OCCO4)C2)o1 (stereo not given) | -0.5% | ? | 1.6% | -0.3% | 9.1% | nt
CCOc1ccc(CNC(=O)C2CCN(S(=O)(=O)c3cn(C)cn3)CC2)cc1 | nt | 0.2% | nt | nt | nt | nt
O=C(N/N=C\c1c[nH]c2ccccc12)c1ccc(O)cc1 | 16.7% | 15.1µM* | 21.5% | 11.6% | 19.3% | nt
C=CCn1c(=O)/c(=C/c2cc(OC)c(OC)c(OC)c2)s/c1=C(/C#N)c1nc2ccccc2n1C | -6.8% | -0.3% | -4.4% | -8.5% | 4.11µM* | -24.6%
O=C(Nc1ccc(N2CCN(C(=O)c3ccco3)CC2)c(Cl)c1)c1c(F)c(F)c(F)c(F)c1F | -16.7% | 2.5% | -4.0% | -2.5% | 18.4µM* | -104.3%
Cc1ccc(NC(=S)N2CCC(NC(=O)c3ccco3)CC2)cc1C | -6.0% | -2.5% | 1.6% | -0.2% | -1.2% | nt
O=C1CN(c2ccccc2)C(=S)N1C(=O)c1ccc(Br)cc1 | 3.16µM* | 12µM* | 2.24µM* | 18.3µM* | ? | nt
CS(=O)(=O)C1=NSC2=NC(=O)/C(=C\c3cccn3-c3ccc(Cl)cc3)C(=N)N21 | -9.6% | -1.3% | -0.2% | 1.5% | 15.8% | 9.6%
CCOC(=O)COc1ccccc1C1Nc2ccccc2C(=O)N1c1cccc(Cl)c1 (stereo not given) | 2.82µM* | -14.1% | ? | ? | ? | 20µM*
Cc1ccc2nc(-c3ccc(S(=O)(=O)N4CCOCC4)cc3)cn2c1 | 15.5% | -9.9% | 1.6% | 23.1µM* | ? | 4.6%
COc1cc(OC)c([C@@H]2O[C@H](CO)[C@@H](O)[C@H](O)[C@H]2O)c(OC)c1 | nt | nt | nt | nt | nt | 12.0%
CN(CC(=O)N1CCN(c2ccccn2)CC1)S(=O)(=O)c1ccc2ccccc2c1 | -2.1% | -1.0% | -1.9% | -17.3% | 10.3µM* | 22.4%
O=C(Oc1ccc(N2C(=O)CCC2=O)cc1)c1ccccc1Cl | 0.4% | 23.9µM* | -4.5% | -4.6% | -8.3% | 0.4%
Cc1ccccc1Nc1c(-c2ccccc2O)nc2sccn12 | nt | 1.0% | nt | nt | nt | -9.0%
Cc1cccc(-n2ncc3c(NCCCO)ncnc32)c1 | 1.12µM* | 6.75µM* | 2.51µM* | 3.66µM* | ? | 11.2µM*
Clc1ccc(-c2nnn3c2nc(N2CCCCC2)c2ccccc23)cc1 | nt | -10.7% | nt | nt | nt | 5.9%
Cc1ccc2c(c1)nnn2C1CCN(S(=O)(=O)c2ccc(C(=O)N3CC(C)CC(C)C3)cc2)CC1 (stereo not given) | -8.1% | 5.6% | -6.0% | 0.3% | 20.6µM* | nt
